Shown are actives, neighbours in structure and some others; about 2.2% of the full set was active somewhere.
OPRM1-OPRD1 inv = inverse agonists of MOR-DOR heterodimerization, primary screen, cell-based, luminescence. cell-based MOR-DOR heterodimer luminescence, inverse agonism. inhibition, % at 9.3 µM. hit rate 0.21% among 340,000. AID 504357, 2011; in the data active means inhibition above about 22%, passing the limit was not always enough;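 further: 0% = cells with DMSO and 100% = wells without cells with DMSO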
HTR5A inv ctr = HTR5A inverse agonists in luminescence cell assay, primary screen, counter-screen for OPRM1-OPRD1 heterodimer inverse agonist project, full-deck HTS | HTR5A cell line, inverse agonism | inhibition, % at 9.3 µM | hit rate 0.083% among 340,000 | AID 504634, 2011; in the data active means inhibition mostly above about 23%, no sharp cut-off; inactive means mostly below about 18%;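 further: 0% = cells with DMSO and 100% = no-cell wells with DMSO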
MOR-DOR ag = agonists of OPRM1-OPRD1 heterodimerization, primary screen, cell-based, luminescence; Mu-type opioid receptor (Homo sapiens) + Delta-type opioid receptor (Homo sapiens), …; cells; activation, % at 9.3 µM; hit rate 0.3% among 340,000; AID 504326, 2011; in the data active means activation above about 18%;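 further: 0% = vehicle-treated cells and 100% = reference agonist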
m5-HT2A agonist = mouse Htr2a agonists via beta-arrestin recruitment, primary screen, cell-based, luminescence; activation, % at 7.6 µM; 5-hydroxytryptamine receptor 2A (Mus musculus), P35363; hit rate 0.66% among 360,000; CHO-K1 mHTR2A beta-arrestin complementation; percent of 30 µM serotonin response;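 active means activation above a run cutoff, the mean activation of all tested compounds plus 3 SD, cut at about 14% in these data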;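 further: 0% = plate median of compound wells and 100% = 30 µM serotonin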
HTR5A ag = HTR5A agonists in luminescence cell assay, primary screen, counter-screen for OPRM1-OPRD1 heterodimer agonist project, full-deck HTS. activation, % at 9.3 µM. cell-based. hit rate 0.61% among 340,000; in the data active means activation mostly above about 9.5%, no sharp cut-off; inactive means mostly below about 7.6%;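 further: 0% = cells with vehicle only and 100% = reference agonist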
sPLA2-III inh = human group III sPLA2 inhibitors, primary screen, biochemical, QFRET, BODIPY PC-A2 liposome substrate. AID 743126, 2013. Group 3 secretory phospholipase A2 (Homo sapiens), Q9NZ20. inhibition, % at 12.2 µM. QFRET BODIPY PC-A2 liposome hydrolysis, fluorescence. hit rate 0.56% among 370,000;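 active means inhibition above mean plus 3 SD of compounds lying within the high and low control bounds, cut at about 19% in these data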;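 further: 0% = median of test compound wells and 100% = no enzyme DMSO wells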
Target sequence (Q9NZ20 whole entry, looked up): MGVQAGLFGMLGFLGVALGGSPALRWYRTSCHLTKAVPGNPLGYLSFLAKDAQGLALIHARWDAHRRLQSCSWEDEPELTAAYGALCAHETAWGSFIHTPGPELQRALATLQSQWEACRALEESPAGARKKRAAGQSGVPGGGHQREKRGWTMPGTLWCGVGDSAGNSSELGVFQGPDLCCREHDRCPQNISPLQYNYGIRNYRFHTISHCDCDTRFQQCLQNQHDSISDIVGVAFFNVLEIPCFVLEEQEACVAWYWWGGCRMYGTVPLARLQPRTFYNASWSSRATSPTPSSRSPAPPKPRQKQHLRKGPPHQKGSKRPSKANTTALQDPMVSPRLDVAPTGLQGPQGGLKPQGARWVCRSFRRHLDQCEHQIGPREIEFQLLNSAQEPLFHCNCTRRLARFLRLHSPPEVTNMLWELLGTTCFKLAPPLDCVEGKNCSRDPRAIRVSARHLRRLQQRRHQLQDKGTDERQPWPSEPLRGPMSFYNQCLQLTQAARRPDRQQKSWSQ
OPRM1 ag = OPRM1 agonists via beta-arrestin recruitment, confirmation, counter-screen for mouse HTR2A agonist project, cell-based, luminescence, single concentration; shares compounds with m5-HT2A agonist; U2OS OPRM1 beta-arrestin PathHunter; DMSO 0%, DAMGO 9.3 µM 100%; activation, % at 9.3 µM; hit rate 5.3% among 2,300; AID 624380, 2012;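 active means mean activation above the mean of DMSO-only wells plus 3 SD, cut at about 0.5% in these data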
m5-HT2A ag conf = mouse HTR2A agonists, beta-arrestin recruitment, confirmation, cell-based, luminescence, CHO-K1 PathHunter, triplicate. shares compounds with m5-HT2A agonist. DMSO 0%, 30 µM serotonin 100%. hit rate 19% among 2,300. activation, % at 7.6 µM;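 active means mean activation across triplicates above the hit threshold derived in the original primary screen, cut at about 15% in these data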
* hit, by the source's call.

`CN(CC(=O)Nc1ccc(F)c(F)c1F)C(=O)CN1C(=O)C2CCCCC2C1=O` (stereo not given) gave OPRM1-OPRD1 inv 7, HTR5A inv ctr 17, MOR-DOR ag -1, m5-HT2A agonist 15*, HTR5A ag 5, sPLA2-III inh 8, OPRM1 ag -1 and m5-HT2A ag conf -4.
`C(=N\Nc1nc(-c2ccccc2)cs1)/c1ccncc1` gave OPRM1-OPRD1 inv -3, HTR5A inv ctr -7, MOR-DOR ag 1, m5-HT2A agonist -3, HTR5A ag 3 and sPLA2-III inh -7.
Screening COC(=O)c1[nH]c2ccc(C)cc2c1NC(=O)Nc1ccc(OC)cc1 returned OPRM1-OPRD1 inv -7, HTR5A inv ctr 12, MOR-DOR ag 1, m5-HT2A agonist -2, HTR5A ag -6 and sPLA2-III inh -43.
For Cc1nc2ccccc2n1/N=C/c1cccnc1 the results were OPRM1-OPRD1 inv 2, HTR5A inv ctr 4, MOR-DOR ag 0, m5-HT2A agonist -1, HTR5A ag 0 and sPLA2-III inh 5.
For CN1CCc2c(sc(/N=C/c3cc(Cl)ccc3O)c2C#N)C1 the results were OPRM1-OPRD1 inv 10, HTR5A inv ctr 13, MOR-DOR ag -2, m5-HT2A agonist 19*, HTR5A ag 3, sPLA2-III inh -1, OPRM1 ag -1 and m5-HT2A ag conf 65*.
For O=C(c1ccco1)N1CCN(Cc2ccc(F)cc2)CC1 the results were OPRM1-OPRD1 inv 17, HTR5A inv ctr -31, MOR-DOR ag -4, m5-HT2A agonist 20*, HTR5A ag 8, sPLA2-III inh 6, OPRM1 ag 0 and m5-HT2A ag conf 74*.
For CN1CC=C(c2ccccc2)N(c2ccc(Br)cc2)C1=O the results were sPLA2-III inh -11.
For O=c1ccc(-c2n[nH]c(=S)n2-c2ccc(F)c(Cl)c2)n[nH]1 the results were OPRM1-OPRD1 inv 10, HTR5A inv ctr 7, MOR-DOR ag -2, m5-HT2A agonist -3, HTR5A ag -4 and sPLA2-III inh 7.
COc1ccccc1CNS(=O)(=O)c1ccc2c(c1)NC(=O)CO2 was read as OPRM1-OPRD1 inv 9, HTR5A inv ctr -1, MOR-DOR ag -2, m5-HT2A agonist 16*, HTR5A ag 3, sPLA2-III inh -3, OPRM1 ag -1 and m5-HT2A ag conf -2.
For O=C(NC1CCCC1)c1cccc(S(=O)(=O)N2CCCCC2)c1 the results were OPRM1-OPRD1 inv 4, HTR5A inv ctr -13, MOR-DOR ag -1, m5-HT2A agonist 16*, HTR5A ag -5, sPLA2-III inh 1, OPRM1 ag 0 and m5-HT2A ag conf 10.
For CN(Cc1ccc(F)cc1)C(=O)CN1C(=O)C2(OCCCO2)c2ccccc21 the results were sPLA2-III inh -1.
For C=CCNc1nc(-c2cccc(OC)c2O)nc2ccccc12 the results were OPRM1-OPRD1 inv 0, HTR5A inv ctr -39, MOR-DOR ag 0, m5-HT2A agonist 42*, HTR5A ag 4, sPLA2-III inh -2, OPRM1 ag 0 and m5-HT2A ag conf 24*.
For C[C@H](O)[C@@H]1CN2CCc3ccc(-c4ccc5c(c4)OCO5)cc3[C@@H]2C[C@@H]1N(C)C(=O)c1cccc(Cl)c1 the results were sPLA2-III inh -7.
For O=C(O)C1CSC(c2ccc(O)c([N+](=O)[O-])c2)N1 (stereo not given) the results were OPRM1-OPRD1 inv 16, HTR5A inv ctr 17, MOR-DOR ag -4, m5-HT2A agonist 0, HTR5A ag -7 and sPLA2-III inh 0.
`CC12CC3CC(C)(C1)CC(C(O)CN1CCOCC1)(C3)C2` (stereo not given) gave OPRM1-OPRD1 inv -17, HTR5A inv ctr 6, MOR-DOR ag 4, m5-HT2A agonist 16*, HTR5A ag -2, sPLA2-III inh 6, OPRM1 ag -1 and m5-HT2A ag conf 3.
For O=C(/C=C/c1ccccc1Cl)N(c1ccccn1)C1CCCCC1 the results were OPRM1-OPRD1 inv -7, HTR5A inv ctr 10, MOR-DOR ag 1, m5-HT2A agonist 16*, HTR5A ag -3, sPLA2-III inh -2, OPRM1 ag 0 and m5-HT2A ag conf 40*.
CNC(=O)c1ccc(CNC(=O)OCC(F)(F)F)cc1 was read as OPRM1-OPRD1 inv 10, HTR5A inv ctr 3, MOR-DOR ag -2, m5-HT2A agonist 25*, HTR5A ag 9, sPLA2-III inh 5, OPRM1 ag 0 and m5-HT2A ag conf 2.
For COc1ccc(-c2nnc3n2CCCCC3)cc1OC the results were OPRM1-OPRD1 inv 12, HTR5A inv ctr -3, MOR-DOR ag -2, m5-HT2A agonist -4, HTR5A ag 1 and sPLA2-III inh 2.
For OC(c1ccccc1)(c1ccccc1)C1CCN(CCCNc2cccc(OC(F)(F)F)c2)CC1 the results were sPLA2-III inh -17.
Cc1ccccc1NCC(=O)N/N=C/c1c(C)c(C(=O)c2ccc(Cl)cc2)n2ccccc12 was read as OPRM1-OPRD1 inv 12, HTR5A inv ctr -2, MOR-DOR ag -2, m5-HT2A agonist 15*, HTR5A ag 5, sPLA2-III inh 0, OPRM1 ag 0 and m5-HT2A ag conf 24*.
Screening CC(C)(C)C(=O)NCc1ccc(C(=O)CSc2nnc(-c3ccncc3)n2C2CC2)s1 returned OPRM1-OPRD1 inv -10, HTR5A inv ctr -12, MOR-DOR ag 1, m5-HT2A agonist 16*, HTR5A ag 1, sPLA2-III inh -8, OPRM1 ag -1 and m5-HT2A ag conf -2.
`COc1ccccc1CNC(=O)C1CCC(CNS(=O)(=O)c2ccc(F)cc2)CC1` (stereo not given) gave OPRM1-OPRD1 inv 12, HTR5A inv ctr 11, MOR-DOR ag -3, m5-HT2A agonist 21*, HTR5A ag -3, sPLA2-III inh 2, OPRM1 ag -1 and m5-HT2A ag conf 2.
For Cc1cc2oc3ccc(NCCCn4ccnc4)cc3c(=O)c2cc1C the results were OPRM1-OPRD1 inv -90, HTR5A inv ctr 0, MOR-DOR ag 16, m5-HT2A agonist 20*, HTR5A ag 0, sPLA2-III inh -25, OPRM1 ag 1.4* and m5-HT2A ag conf 9.
COc1cc(NC(=O)C2CCN(c3nnc(-n4cccc4)s3)CC2)cc(OC)c1 was read as sPLA2-III inh -24.

Screening data from PubChem BioAssay.
